# Test results taken from PubChem BioAssay.
# Records with an inconclusive call do not appear. Active and inactive are the calls of the source. Unless noted, no rule for the calls is given here.
# How the values were obtained:
# [1] = molecular target: Mitogen-activated protein kinase 7 (Homo sapiens) (UniProt Q13164); assay: Gal4-ERK5 driven luciferase induction – cell-based, HTS, primary screen (AID 1508626;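 active = luciferase signal above three times the same-plate solvent-only control wells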;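 also: luciferase driven by Gal4-ERK5 fusion binding five Gal4 sites before minimal TATA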); details: HeLa Gal4-ERK5 transactivation, 18 h, at 5 µM, stronger effect = higher value
# [2] = compounds altering viability of human ES cells (AID 493140); details: human embryonic stem cell survival screen; stronger effect = higher value;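 also: cells exposed to compounds for four days before counting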
# [3] = viability loss in pontine glioma line – cell-based, SU-DIPG-IV, MIPE4.0, CellTiter-Glo, qHTS, dose response (AID 1347063; cut-off not given, nearly all actives have AC50 up to about 30 µM;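 also: compound exposure lasted 48 hours before the viability readout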); details: CellTiter-Glo ATP luminescence
# [4] = growth inhibition of DIPG cells – cell-based, MIPE4.0 library, CellTiter-Glo luminescence, qHTS (AID 1347066; cut-off not given, nearly all actives have AC50 up to about 30 µM;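 also: cells exposed to compound for 48 hours before readout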); details: SU-DIPG-VI viability, CellTiter-Glo ATP luminescence
# [5] = compounds altering HSF1 focus formation in cells – imaging, Selleck Cancer Library (AID 1347162; in the data active = plate-normalised HSF1 focus index below about 0.46); details: human cells, HSF1 nuclear foci imaging, at 10 µM; SSMD: measured here: HSF1 foci SSMD mean; cell count: measured here: cell number; plate-normalised HSF1 focus index: stronger effect = lower value
# [6] = compounds altering circadian rhythm period length – cell-based, LOPAC library, luminescence reporter (AID 2774); details: circadian reporter cells, at 7 µM, actives lie on both sides;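 also: values are relative to mean of DMSO wells on each plate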
# [7] = tested on: Hepatitis C virus NS3 helicase; assay: blockers of NS3h binding to ssDNA – biochemical, fluorescence polarization, LOPAC1280 library, primary screen (AID 687035; in the data active = inhibition above about 37%); details: Purified HCV NS3 helicase, Cy5-dT15 ssDNA binding fluorescence polarization; stronger effect = higher value; concentration not given here
# [8] = compounds altering Cy5-DNA-NS3h complex signal – biochemical, LOPAC1280, artefact control for HCV NS3 helicase inhibitor project (AID 687037); details: Cy5-DNA-NS3h complex fluorescence interference counterscreen
# [9] = blockers of cellular phospholipid synthesis – cell-based, LOPAC library, screen 4, primary screen (AID 1347384); details: animal cells, phospholipid biosynthesis inhibition screen; at 10 µM
# [10] = viability loss in pontine glioma line – cell-based, SU-DIPG-XIII, MIPE5.0, CellTiter-Glo, qHTS, dose response (AID 1347064; cut-off not given, nearly all actives have AC50 up to about 23 µM;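 as to AC50: cells exposed to compound for 48 hours before the viability read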); details: CellTiter-Glo ATP luminescence
# [11] = viability loss in pontine glioma line – cell-based, SU-DIPG-XXV, MIPE5.0, CellTiter-Glo, qHTS, dose response (AID 1347065; cut-off not given, nearly all actives have AC50 up to about 26 µM;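 also: cells exposed to compound for 48 hours before ATP readout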); details: CellTiter-Glo ATP luminescence
# [12] = JHH-DIPG-1 glioma cell viability, MIPE5.0 library, CellTiter-Glo luminescence, qHTS (AID 1347067; cut-off not given, nearly all actives have AC50 up to about 26 µM;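 also: cells exposed to compound for 48 hours before readout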); details: JHH-DIPG-1 glioma viability, CellTiter-Glo ATP luminescence
# [13] = growth inhibition, single agent or in combination, cell-based, chromothripsis tumors, cisplatin or BGB combos (AID 1671449; in the data active = inhibition above about 80%;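 also: cells exposed for 96 hours; 0% = vehicle DMSO and 100% = killing by high DMSO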); details: LFS_MB_P medulloblastoma cells
# [14] = growth inhibition, single agent and combos, cell-based, chromothripsis tumors, cisplatin or BGB combos (AID 1671450; in the data active = inhibition above about 80%;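 also: cells exposed to compound for four days; 0% = vehicle DMSO and 100% = cell killing by high DMSO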); details: HDN33 neuroblastoma cells, stronger effect = higher value
# [15] = growth inhibition, single agents and combos, ICB984, cell-based, cisplatin or BGB combos, synergistic combos for chromothripsis tumors (AID 1671451); details: ICB984 medulloblastoma cells, drug combinations, stronger effect = higher value;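 also: cells exposed for 96 hours before readout; 0% = vehicle DMSO and 100% = killing by high DMSO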
# [16] = growth inhibition, single agents and combos, HTB85, cell-based, BGB or cisplatin IC20 combos, synergistic combos for chromothripsis tumors (AID 1671453; in the data active = inhibition above about 80%;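 also: cells exposed for 96 hours before readout; 0% = vehicle DMSO and 100% = high DMSO killing control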); details: HTB85 osteosarcoma cells, drug combinations, stronger effect = higher value
# [17] = growth inhibition, MDA-MB-436, cell-based, BGB or cisplatin combos, synergistic combos for chromothripsis tumors (AID 1671458); details: MDA-MB-436 breast carcinoma growth inhibition, drug combinations, stronger effect = higher value;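 also: cells exposed for 96 hours; 0% = vehicle DMSO and 100% = killing by high DMSO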
# [18] = BT084 cell growth, single and combined drugs, ICGC_MB145, cisplatin and BGB IC40 combos (AID 1671461; in the data active = inhibition above about 80%;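 also: cells exposed to drugs for 96 hours; 0% = vehicle DMSO and 100% = high DMSO full killing control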); details: BT084 medulloblastoma cells, drug combinations, stronger effect = higher value
# [19] = RCMB18 cell growth, single agent and combined, cisplatin and BGB IC40 combos (AID 1671462; in the data active = inhibition above about 80%;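 also: cells exposed to compound for four days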); details: RCMB18 medulloblastoma cells, stronger effect = higher value
# [20] = CRL1545 cell growth, single agent and combined, cisplatin and BGB IC20 combos (AID 1671464; in the data active = inhibition above about 80%;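 also: cells exposed to compound for 96 hours before readout; 0% = vehicle DMSO and 100% = high DMSO killing control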); details: CRL1545 osteosarcoma cells, stronger effect = higher value
# [21] = measured here: with BGB IC20 combination, at 0.5 µM
# [22] = measured here: with cisplatin IC20 combination, at 0.5 µM
# Sequence of Mitogen-activated protein kinase 7 (Homo sapiens) (Q13164 whole entry, looked up, the tested form may be a part): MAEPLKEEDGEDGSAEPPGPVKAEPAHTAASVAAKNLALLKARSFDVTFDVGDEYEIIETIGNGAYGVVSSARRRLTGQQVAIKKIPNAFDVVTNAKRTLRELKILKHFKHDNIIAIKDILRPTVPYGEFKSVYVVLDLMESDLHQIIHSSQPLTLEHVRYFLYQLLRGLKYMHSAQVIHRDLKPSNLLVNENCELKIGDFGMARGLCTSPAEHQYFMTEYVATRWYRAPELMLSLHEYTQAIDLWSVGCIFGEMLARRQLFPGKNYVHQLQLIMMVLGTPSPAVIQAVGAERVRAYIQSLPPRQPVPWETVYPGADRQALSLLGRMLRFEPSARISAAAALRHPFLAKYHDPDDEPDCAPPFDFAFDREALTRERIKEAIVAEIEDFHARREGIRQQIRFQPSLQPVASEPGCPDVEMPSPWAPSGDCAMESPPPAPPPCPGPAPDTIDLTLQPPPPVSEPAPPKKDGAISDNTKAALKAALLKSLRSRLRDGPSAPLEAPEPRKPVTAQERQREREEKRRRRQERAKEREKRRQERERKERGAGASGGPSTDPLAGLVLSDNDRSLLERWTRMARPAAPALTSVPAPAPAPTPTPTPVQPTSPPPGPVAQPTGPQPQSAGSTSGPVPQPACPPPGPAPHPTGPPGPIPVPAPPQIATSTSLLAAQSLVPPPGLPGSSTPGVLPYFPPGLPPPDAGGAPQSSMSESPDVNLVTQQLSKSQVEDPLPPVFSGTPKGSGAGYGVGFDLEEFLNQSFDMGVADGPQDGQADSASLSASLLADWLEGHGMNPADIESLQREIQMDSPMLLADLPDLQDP
compound,measurement,setting,value
OC1C(O)C(O)C(O)C(O)C1O (stereo unspecified),luciferase signal,[1],40 AU (inactive)
CN(C)CCCOc1nn(Cc2ccccc2)c2ccccc12,survival,[2],9 (inactive)
same,luciferase signal,[1],92 AU (inactive)
NC(=O)C1(N2CCCCC2)CCN(CCCC(=O)c2ccc(F)cc2)CC1,luciferase signal,[1],52 AU (inactive)
CC1(CN2CCC(n3c(=O)[nH]c4ccccc43)CC2)OCc2ccccc2-n2cccc21 (stereo unspecified),outcome,[3],inactive
same,outcome,[4],inactive
same,SSMD,[5],2.84
same,cell count,[5],7080
same,plate-normalised HSF1 focus index,[5],1.16 (inactive)
CCn1ccnc1CC1COc2ccccc2O1 (stereo unspecified),period change,[6],0.33 h (inactive)
same,inhibition,[7],-4% (inactive)
same,fluorescence ratio (interference),[8],1 (inactive)
same,outcome,[9],inactive
COc1ccc2c(c1OC)C(=O)O[C@@H]2[C@H]1c2c(cc3c(c2OC)OCO3)CCN1C,period change,[6],-0.03 h (inactive)
same,survival,[2],2.92 (inactive)
same,inhibition,[7],-2% (inactive)
same,fluorescence ratio (interference),[8],1 (inactive)
same,outcome,[9],inactive
same,luciferase signal,[1],44 AU (inactive)
CN1CCC[C@@H]1Cc1c[nH]c2ccc(CCS(=O)(=O)c3ccccc3)cc12,outcome,[9],inactive
same,luciferase signal,[1],48 AU (inactive)
CC[C@]1(O)C[C@H]2CN(CCc3c([nH]c4ccccc34)[C@@](C(=O)OC)(c3cc4c(cc3OC)N(C=O)[C@H]3[C@@](O)(C(=O)OC)[C@H](OC(C)=O)[C@]5(CC)C=CCN6CC[C@]43[C@@H]65)C2)C1,AC50,[10],0.332 µM (active)
same,AC50,[11],0.0295 µM (active)
same,AC50,[12],0.0295 µM (active)
same,luciferase signal,[1],72 AU (inactive)
FC(F)(F)c1ccccc1-n1ccnc1,period change,[6],-0.115 h (inactive)
same,inhibition,[7],0% (inactive)
same,fluorescence ratio (interference),[8],1 (inactive)
same,outcome,[9],inactive
CC#C[C@]1(O)CC[C@H]2[C@@H]3CCC4=CC(=O)CCC4=C3[C@@H](c3ccc(N(C)C)cc3)C[C@@]21C,period change,[6],0.39 h (inactive)
same,survival,[2],27.7 (inactive)
same,inhibition,[7],-1% (inactive)
same,fluorescence ratio (interference),[8],0.9 (inactive)
same,AC50,[3],0.418 µM (active)
same,AC50,[11],29.5 µM (active)
same,AC50,[4],2.96 µM (active)
same,outcome,[9],inactive
same,luciferase signal,[1],36 AU (inactive)
CN=C(NC#N)Nc1ccc(C2=NNC(=O)CC2C)cc1 (stereo unspecified),period change,[6],0.035 h (inactive)
Cn1ccc2cc3c(cc21)CCN3C(=O)Nc1cccnc1,period change,[6],0.355 h (inactive)
same,inhibition,[7],-3% (inactive)
same,fluorescence ratio (interference),[8],0.9 (inactive)
same,outcome,[3],inactive
same,outcome,[10],inactive
same,outcome,[11],inactive
same,outcome,[4],inactive
same,outcome,[12],inactive
same,outcome,[9],inactive
COCCOC(=O)C1=C(C)NC(C)=C(C(=O)OC/C=C/c2ccccc2)C1c1cccc([N+](=O)[O-])c1 (stereo unspecified),inhibition,[7],-1% (inactive)
same,fluorescence ratio (interference),[8],1 (inactive)
same,outcome,[9],active
CC(C)C(=O)c1c(C(C)C)nn2ccccc12,period change,[6],-0.095 h (inactive)
same,inhibition,[7],-1% (inactive)
same,fluorescence ratio (interference),[8],1 (inactive)
same,outcome,[9],inactive
Cc1cc(C)c(/C=C2\C(=O)Nc3ccccc32)[nH]1,period change,[6],0.375 h (inactive)
same,inhibition,[7],6% (inactive)
same,fluorescence ratio (interference),[8],1 (inactive)
same,outcome,[10],inactive
same,outcome,[12],inactive
same,outcome,[9],inactive
CCN1CCC[C@H]1CNC(=O)c1c(OC)ccc(Br)c1OC,survival,[2],12.3 (inactive)
C[C@@H](CN1CC(=O)NC(=O)C1)N1CC(=O)NC(=O)C1,outcome,[3],inactive
same,outcome,[10],inactive
same,outcome,[11],inactive
same,inhibition,"[13]; at 0.5 µM, stronger effect = higher value",-25.4% (inactive)
same,inhibition,"[13]; measured here: combination with BGB IC20, at 0.005 µM",7.12%
same,inhibition,"[13]; measured here: combination with BGB IC40, at 0.005 µM",4.81%
same,inhibition,"[13]; measured here: combination with BGB IC40, at 0.05 µM",-36.6%
same,inhibition,"[13]; measured here: combination with cisplatin, at 0.5 µM, stronger effect = higher value",-24.5%
same,inhibition,"[13]; measured here: combination with cisplatin, at 5 µM, stronger effect = higher value",-14.8%
same,inhibition,"[14]; BGB combo, at 5 µM",79.1%
same,inhibition,[14]; at 0.5 µM,-24% (inactive)
same,inhibition,"[14]; cisplatin combo, at 5 µM",-19.4%
same,inhibition,[14]; [21],-11.3%
same,inhibition,[14]; [22],-36.9%
same,inhibition,"[14]; single agent, at 5 µM",13.8%
same,inhibition,"[15]; BGB IC20 combo, at 0.005 µM",-2.91%
same,inhibition,"[15]; BGB IC40 combo, at 0.005 µM",-23%
same,inhibition,"[15]; BGB IC40 combo, at 0.05 µM",11.5%
same,inhibition,[15]; at 0.5 µM,-30.5% (inactive)
same,inhibition,"[15]; cisplatin combo, at 0.05 µM",8.27%
same,inhibition,"[15]; cisplatin combo, at 0.5 µM",-19.9%
same,inhibition,"[15]; cisplatin combo, at 5 µM",-27.8%
same,inhibition,"[15]; measured here: 5 uM single agent, at 5 µM",-8.08%
same,inhibition,[16]; at 0.5 µM,-26.1% (inactive)
same,inhibition,"[16]; measured here: with BGB IC20, at 0.5 µM",-21.1%
same,inhibition,"[16]; measured here: with BGB IC20, at 5 µM",-21.1%
same,inhibition,"[16]; measured here: with cisplatin IC20, at 0.5 µM",-39.6%
same,inhibition,"[16]; measured here: with cisplatin IC20, at 5 µM",-43.4%
same,inhibition,"[16]; single agent, at 5 µM",-10%
same,inhibition,[17]; at 0.5 µM,-7.66% (inactive)
same,inhibition,"[17]; measured here: BGB combination, at 0.5 µM",2.41%
same,inhibition,"[17]; measured here: BGB combination, at 5 µM",-3.41%
same,inhibition,"[17]; measured here: cisplatin combination, at 0.5 µM",-18.8%
same,inhibition,"[17]; measured here: cisplatin combination, at 5 µM",-28.2%
same,inhibition,[18]; at 0.5 µM,-9.97% (inactive)
same,inhibition,"[18]; cisplatin combination, at 0.5 µM",-43.1%
same,inhibition,"[18]; cisplatin combination, at 5 µM",-2.65%
same,inhibition,"[18]; measured here: BGB IC40 combination 0.05 uM, at 0.05 µM",19.5%
same,inhibition,"[18]; single agent, at 5 µM",-11.9%
same,inhibition,[19]; at 0.5 µM,-20.1% (inactive)
same,inhibition,"[19]; cisplatin combo, at 5 µM",-55.6%
same,inhibition,"[19]; measured here: BGB IC40 combination, at 0.05 µM",-8.51%
same,inhibition,"[19]; measured here: combination with cisplatin, at 0.5 µM",-37.1%
same,inhibition,"[19]; single agent, at 5 µM",-16.8%
same,inhibition,[20]; at 0.5 µM,-44.1% (inactive)
same,inhibition,[20]; [21],-33.6%
same,inhibition,[20]; [22],-51.8%
same,inhibition,"[20]; single agent, at 0.05 µM",-57.8%
same,inhibition,"[20]; single agent, at 5 µM",-52.7%
